# Compounds with a hit are over-represented: about 1.5% of the library has one in this group of screens.
# MazEF act – activators of E. coli MazEF toxin-antitoxin RNase, primary screen, biochemical, fluorescence, uHTS; 0.32% of 350,000 active; AID 504720, 2011; FAM/BHQ RNA-DNA oligo cleavage fluorescence, 5 h; activation, % at 20 µM; in the data active = activation above about 50%
# Target sequence (P0AE70 whole entry, looked up): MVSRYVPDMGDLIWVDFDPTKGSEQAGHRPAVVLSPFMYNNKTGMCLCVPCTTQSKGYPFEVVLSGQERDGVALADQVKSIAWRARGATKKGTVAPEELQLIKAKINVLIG
# Mtb hypoxia inh – PubChem AID 1159583 | M. tuberculosis hypoxia-regulated fluorescent reporter, fluorescence | fluorescence inhibition, % (no concentration beside the values) | 0.1% of 300,000 active; in the data active = fluorescence inhibition mostly above about 23%, no sharp cut-off; inactive = mostly below about 17%
# SARS 3CLpro inh – SARS-CoV 3CLpro protease inhibitors, primary screen, biochemical, quenched FRET; AID 1706, 2009; Replicase polyprotein 1ab (Severe acute respiratory syndrome coronavirus), P0C6X7; 0.14% of 290,000 active; inhibition, % at 6 µM; recombinant SARS-CoV 3CLpro, quenched FRET peptide cleavage; in the data active = inhibition above about 12%
# PrPC surface inh – inhibitors of human cell surface prion protein PrPC, primary screen, cell-based, TR-FRET; Major prion protein (Homo sapiens), P04156; TR-FRET read-out; inhibition, % at 13.8 µM; 0.43% of 370,000 active; AID 720596, 2013; in the data active = inhibition above about 24%
# PrP 5UTR inh – inhibition of PrP 5' UTR reporter expression; cell-based PrP 5' UTR mRNA reporter, plate reader; inhibition, % (no concentration beside the values); 0.35% of 340,000 active; AID 488862, 2010; in the data active = inhibition above about 52%
# VHR inh abs – VHR1 phosphatase inhibitors, primary screen, biochemical, absorbance, uHTS; 0.52% of 290,000 active; recombinant VHR phosphatase, pNPP absorbance; Dual specificity protein phosphatase 3 (Homo sapiens), P51452; AID 1654, 2009; inhibition, % at 13.3 µM; in the data active = inhibition above about 50%
# Target sequence (P51452 whole entry, looked up): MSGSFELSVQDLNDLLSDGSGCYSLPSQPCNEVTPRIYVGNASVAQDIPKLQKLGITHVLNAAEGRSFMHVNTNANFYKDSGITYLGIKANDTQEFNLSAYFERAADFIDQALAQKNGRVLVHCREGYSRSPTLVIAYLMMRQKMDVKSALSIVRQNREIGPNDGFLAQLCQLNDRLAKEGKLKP
# Numbers stand for hits; i = inactive; nt = no result shown; + = active, no number.
SMILES,MazEF act,Mtb hypoxia inh,SARS 3CLpro inh,PrPC surface inh,PrP 5UTR inh,VHR inh abs
CSC1=NSC2=NC(=O)C(=Cc3coc4ccc(O)cc4c3=O)C(=N)N12,nt,i,nt,nt,nt,nt
CC[n+]1c(C=CN(C)c2ccccc2)oc2ccc(Cl)cc21,nt,i,nt,nt,nt,nt
Cc1cccc(C)c1NC(=S)NC(C)CCc1ccccc1 (stereo unspecified),i,i,i,i,i,60
COc1ccc(NC(=O)c2sc3nc(-c4cccnc4)ccc3c2N)cc1OC,+,i,i,i,i,i
COc1ccc2nc(C)cc(SCC(=O)N/N=C/c3cccc4ccccc34)c2c1,55,nt,i,i,i,i
Cc1cc2cc(C#N)c(SCC(=O)Nc3nonc3C)nc2cc1C,63,i,i,i,i,i
O=C(O)CP(=O)(O)c1ccc(Cl)cc1,i,nt,i,i,i,51
CCn1c(O)c(N=NC(=O)c2ccc(CSc3nncn3C)cc2)c2ccccc21,i,42,i,i,i,i
CC(=O)OC1C2C(CC(C)C3CCC(=O)[C@]31C)OC(=O)C2C (stereo partly specified),nt,i,nt,nt,nt,nt
Oc1[nH]c2ccccc2c1N=Nc1ccc(F)cc1,+,i,i,i,i,i
O=C(Nc1ccc(Cl)c(C(F)(F)F)c1)NC1CC2CCCC(C1)N2Cc1ccccc1 (stereo unspecified),159,i,i,i,nt,i
CC1(C)NC(=O)N(CCCCOc2ccccc2[N+](=O)[O-])C1=O,nt,i,i,nt,nt,i
CCCCn1c(O)c(N=Nc2ccccn2)c2ccccc21,i,i,i,i,i,i
CCC(C)NC(=O)CSc1nnc(-c2cc(-c3cccs3)nc3ccccc23)o1 (stereo unspecified),i,i,i,i,i,i
CCCCCC=CC1=CC(=O)CC(c2ccc(OC)c(OC)c2)C1 (stereo unspecified),nt,i,nt,nt,nt,nt
COc1cc(C(=O)Oc2cc(N)n(S(=O)(=O)c3ccc(F)cc3)n2)cc(OC)c1OC,245.3,i,i,i,i,i
CCN(CC)C(=O)C1CCCN(c2ccccc2[N+](=O)[O-])C1 (stereo unspecified),i,i,i,i,i,i
COc1cccc(CNC(=O)c2ccc(CS(=O)(=O)Cc3ccccc3C)o2)c1,i,i,i,i,i,57.7
CSc1nc(-c2ccc(C)cc2)nc(C(Cl)Cl)n1,i,78,i,nt,i,i
Cc1ccc(C#N)c(SCCN2CCCCC2)n1,i,i,i,i,i,52
Cc1nc(-n2[nH]c3c(c2=O)CCCC3)[nH]c(=O)c1Cc1ccccc1,63,i,i,i,i,i
O=C(NCc1ccc(Cl)cc1)c1ccc2nc[nH]c2c1,i,i,i,i,i,i
CN(C)c1ccc2nc3ccc(=O)cc-3sc2c1,i,nt,nt,i,nt,nt
CCN1CCN(C(CNS(=O)(=O)c2ccc(C)cc2)c2cccnc2)CC1 (stereo unspecified),i,i,i,i,i,51
O=C(NN=Cc1cccc(OCc2ccccc2)c1)c1ccc(Br)cc1,nt,i,nt,nt,nt,nt
SMILES,MazEF act,Mtb hypoxia inh,SARS 3CLpro inh,PrPC surface inh,PrP 5UTR inh,VHR inh abs
CCCCOc1cccc(C2C(C(=O)c3ccc(C)o3)=C(O)C(=O)N2c2nnc(C)s2)c1 (stereo unspecified),154,i,i,i,i,i
O=[N+]([O-])c1cc(C=NO)ccc1N1CCCC1,nt,i,nt,nt,nt,nt
COc1ccc(C(=O)Nc2ccnn2C2CCN(C3CCC3)CC2)cc1,i,i,i,i,i,52
CC1=NN(c2ccc(C)cc2)C(=O)/C1=C\C=C\c1ccccc1,i,i,i,i,i,i
Cc1ccc(-c2n[nH]c(=S)n2N=Cc2cc3c(cc2[N+](=O)[O-])OCO3)cc1,nt,i,nt,nt,nt,nt
COC(=O)C(Cc1ccccc1)NC(=O)c1cc(=O)[nH]c2ccccc12 (stereo unspecified),i,i,i,i,i,i

# Compound activity from PubChem.
